Test results published in ChEMBL document CHEMBL4513146, “CO-ADD screening of Karazin Kharkiv National University (Ukraine) compounds”.
Entries with a potency or affinity are not part of this list.

Each compound was assayed on Klebsiella pneumoniae. Details: Concentration 32 ug.mL-1;; ASSAY_TEST Inhibition of Bacterial Growth; detection method Absorption (OD600); MEDIA CAMHB; plate type 384well; NBS; CORNING #3640; time 18 hr.

Row | Compound | Inhibition [%]
1 | COc1ccc(NC(=O)c2ccc3nn(CC(=O)Nc4ccc5c(c4)OCCO5)c(=O)n3c2)cc1 | 2.24
2 | CSc1cccc(NC(=O)Cn2nc3c(N4CCCC(C)C4)nccn3c2=O)c1 (stereo not drawn) | 8.54
3 | O=C(Cn1nc2c(SC3CCCCC3)nccn2c1=O)Nc1ccccc1Br | 3.34
4 | COc1ccc(-c2cc3c4nnc(SCC(=O)Nc5ccc(OC)c(Cl)c5)n4ccn3n2)cc1 | 6.25
5 | COc1cccc(CN(c2ccc(F)cc2)S(=O)(=O)c2ccc3nnc(C)n3c2)c1 | 7.98
6 | COc1ccc(-c2cc3c4nn(CC(=O)NCc5ccccc5Cl)c(=O)n4ccn3n2)cc1 | 14.7
7 | CCC(Sc1nnc2c(=O)n(-c3ccccc3)ccn12)C(=O)Nc1cc(F)ccc1F (stereo not drawn) | 10.28
8 | COc1ccccc1NC(=O)Cn1nc2c(SCc3ccc(Cl)cc3)nccn2c1=O | 9.59
9 | Cc1ccc(-c2cc3c4nn(CC(=O)Nc5cccc(Br)c5)c(=O)n4ccn3n2)cc1 | 10.81
10 | COc1ccccc1NC(=O)Cn1c(=O)c2nnc(C(C)C)n2c2ccccc21 | 6.56
11 | O=C(CSc1nnc2c(=O)n(-c3ccc(F)cc3)ccn12)N1CCN(c2ccccc2F)CC1 | -3.8
12 | Cc1ccc(Oc2nccn3c(=O)n(CC(=O)Nc4ccc(C)cc4Cl)nc23)cc1 | 4.57
13 | COc1cccc(CN(c2cccc(C)c2)S(=O)(=O)c2ccc3nnc(C)n3c2)c1 | 4.27
14 | Cc1nnc2c(=O)n(CC(=O)Nc3ccccc3Br)c3ccccc3n12 | 8.13
15 | CCOc1ccccc1CNC(=O)CCc1nnc2ccc(-c3ccc(C)cc3)nn12 | 6.87
16 | O=C(Cn1nc2c3cc(-c4ccc(F)cc4)nn3ccn2c1=O)Nc1ccc2c(c1)OCCO2 | 11.81
17 | CCCN(C)c1nccn2c(=O)n(CC(=O)Nc3ccc(C#N)cc3)nc12 | 16.62
18 | CCCCc1ccc(NC(=O)CSc2nc3ccccc3n3c(C(C)C)nnc23)cc1 | 2.68
19 | COc1ccccc1N1CCN(C(=O)CSc2nc3ccccc3n3c(C(C)C)nnc23)CC1 | 6.45
20 | CCCc1nnc2c(=O)n(CC(=O)Nc3cccc(Br)c3)c3ccccc3n12 | 0.59

Row | Compound | Inhibition [%]
21 | Cc1ccc(C)c(Cn2nc3c(=O)n(-c4cccc(Cl)c4C)ccn3c2=O)c1 | 3.77
22 | COc1ccc(Cl)cc1NC(=O)Cn1nc2c(Sc3ccc(C)cc3C)nccn2c1=O | 5.33
23 | COc1cccc(-c2noc(Cn3nc4ccc(-c5ccc(C)c(C)c5)nn4c3=O)n2)c1OC | 9.19
24 | Cc1cccc(NC(=O)Cn2nc3c4cc(-c5ccc(Cl)cc5)nn4ccn3c2=O)c1C | 3.93
25 | CCOc1ccc(-n2ccn3c(SCC(=O)c4cccc(Cl)c4)nnc3c2=O)cc1 | 10.21
26 | CN(C)C(=O)CSc1nnc2c(=O)n(-c3ccc(F)cc3)ccn12 | 10.89
27 | Cc1ccccc1NC(=O)Cn1nc2ccc(SC3CCCCC3)nn2c1=O | 2.21
28 | COc1ccc(-c2cc3c4nn(CC(=O)Nc5c(C)cccc5C)c(=O)n4ccn3n2)cc1 | 9.85
29 | Cc1cc(C)cc(N(Cc2cc(F)cc(F)c2)S(=O)(=O)c2cccn3c(C)nnc23)c1 | 11.7
30 | Cc1c(Cl)cccc1NC(=O)CSc1nc2ccccc2n2c(C)nnc12 | 13.43
31 | CC(C)Cn1c(=O)c2sccc2n2c(=O)n(CC(=O)NC(C)(C)C)nc12 | 2.39
32 | C=Cc1ccc(CSc2nnc3c(=O)n(-c4cccc(OC)c4)ccn23)cc1 | 9.99
33 | COc1cc(NC(=O)Cn2nc3c(Oc4ccccc4)nccn3c2=O)cc(OC)c1OC | 10.24
34 | COC(=O)c1ccc(CN(c2ccc(C)cc2)S(=O)(=O)c2ccc3nnc(C)n3c2)o1 | 8.84
35 | CC1CC(C)CN(c2nccn3c(=O)n(CC(=O)NCc4ccccc4Cl)nc23)C1 (stereo not drawn) | 9.46
36 | Cc1nnc2ccc(S(=O)(=O)N(Cc3ccccc3Cl)c3cccc(F)c3)cn12 | 7.69
37 | COc1ccc(NC(=O)Cn2nc3c(SCc4ccc(Cl)cc4)nccn3c2=O)cc1 | 5.73
38 | O=C(CSc1nnc2c(=O)n(-c3ccccc3)ccn12)c1c[nH]c2ccccc12 | 19.5
39 | CCCc1nnc2c(=O)n(CC(=O)N3CCCc4ccccc43)c3ccccc3n12 | 7.45

Each compound was assayed on Candida albicans. Details: Concentration 32 ug.mL-1; ASSAY_TEST Inhibition of Fungal Growth; detection method Absorption (OD530).

Row | Compound | Inhibition [%]
40 | COc1ccc(NC(=O)c2ccc3nn(CC(=O)Nc4ccc5c(c4)OCCO5)c(=O)n3c2)cc1 | 1.62
41 | CSc1cccc(NC(=O)Cn2nc3c(N4CCCC(C)C4)nccn3c2=O)c1 (stereo not drawn) | 6.43
42 | O=C(Cn1nc2c(SC3CCCCC3)nccn2c1=O)Nc1ccccc1Br | 3.41
43 | COc1ccc(-c2cc3c4nnc(SCC(=O)Nc5ccc(OC)c(Cl)c5)n4ccn3n2)cc1 | 2.5
44 | COc1cccc(CN(c2ccc(F)cc2)S(=O)(=O)c2ccc3nnc(C)n3c2)c1 | -0.17
45 | COc1ccc(-c2cc3c4nn(CC(=O)NCc5ccccc5Cl)c(=O)n4ccn3n2)cc1 | 1.1
46 | CCC(Sc1nnc2c(=O)n(-c3ccccc3)ccn12)C(=O)Nc1cc(F)ccc1F (stereo not drawn) | 0.38
47 | COc1ccccc1NC(=O)Cn1nc2c(SCc3ccc(Cl)cc3)nccn2c1=O | 1.74
48 | Cc1ccc(-c2cc3c4nn(CC(=O)Nc5cccc(Br)c5)c(=O)n4ccn3n2)cc1 | 6.28
49 | COc1ccccc1NC(=O)Cn1c(=O)c2nnc(C(C)C)n2c2ccccc21 | -0.06
50 | O=C(CSc1nnc2c(=O)n(-c3ccc(F)cc3)ccn12)N1CCN(c2ccccc2F)CC1 | 5.18
51 | Cc1ccc(Oc2nccn3c(=O)n(CC(=O)Nc4ccc(C)cc4Cl)nc23)cc1 | 3.92
52 | COc1cccc(CN(c2cccc(C)c2)S(=O)(=O)c2ccc3nnc(C)n3c2)c1 | 0.75
53 | Cc1nnc2c(=O)n(CC(=O)Nc3ccccc3Br)c3ccccc3n12 | 2.04
54 | CCOc1ccccc1CNC(=O)CCc1nnc2ccc(-c3ccc(C)cc3)nn12 | 2.37
55 | O=C(Cn1nc2c3cc(-c4ccc(F)cc4)nn3ccn2c1=O)Nc1ccc2c(c1)OCCO2 | 2.29
56 | CCCN(C)c1nccn2c(=O)n(CC(=O)Nc3ccc(C#N)cc3)nc12 | 0.92
57 | CCCCc1ccc(NC(=O)CSc2nc3ccccc3n3c(C(C)C)nnc23)cc1 | 2.13
58 | COc1ccccc1N1CCN(C(=O)CSc2nc3ccccc3n3c(C(C)C)nnc23)CC1 | -2.8
59 | CCCc1nnc2c(=O)n(CC(=O)Nc3cccc(Br)c3)c3ccccc3n12 | 0.12

Row | Compound | Inhibition [%]
60 | Cc1ccc(C)c(Cn2nc3c(=O)n(-c4cccc(Cl)c4C)ccn3c2=O)c1 | 2.62
61 | COc1ccc(Cl)cc1NC(=O)Cn1nc2c(Sc3ccc(C)cc3C)nccn2c1=O | 2.63
62 | COc1cccc(-c2noc(Cn3nc4ccc(-c5ccc(C)c(C)c5)nn4c3=O)n2)c1OC | -0.69
63 | Cc1cccc(NC(=O)Cn2nc3c4cc(-c5ccc(Cl)cc5)nn4ccn3c2=O)c1C | 0.51
64 | CCOc1ccc(-n2ccn3c(SCC(=O)c4cccc(Cl)c4)nnc3c2=O)cc1 | 2.76
65 | CN(C)C(=O)CSc1nnc2c(=O)n(-c3ccc(F)cc3)ccn12 | 3.85
66 | Cc1ccccc1NC(=O)Cn1nc2ccc(SC3CCCCC3)nn2c1=O | -1.85
67 | COc1ccc(-c2cc3c4nn(CC(=O)Nc5c(C)cccc5C)c(=O)n4ccn3n2)cc1 | 7.22
68 | Cc1cc(C)cc(N(Cc2cc(F)cc(F)c2)S(=O)(=O)c2cccn3c(C)nnc23)c1 | 0.35
69 | Cc1c(Cl)cccc1NC(=O)CSc1nc2ccccc2n2c(C)nnc12 | 0.95
70 | CC(C)Cn1c(=O)c2sccc2n2c(=O)n(CC(=O)NC(C)(C)C)nc12 | -0.9
71 | C=Cc1ccc(CSc2nnc3c(=O)n(-c4cccc(OC)c4)ccn23)cc1 | 4.25
72 | COc1cc(NC(=O)Cn2nc3c(Oc4ccccc4)nccn3c2=O)cc(OC)c1OC | 3.29
73 | COC(=O)c1ccc(CN(c2ccc(C)cc2)S(=O)(=O)c2ccc3nnc(C)n3c2)o1 | 0.1
74 | CC1CC(C)CN(c2nccn3c(=O)n(CC(=O)NCc4ccccc4Cl)nc23)C1 (stereo not drawn) | -0.66
75 | Cc1nnc2ccc(S(=O)(=O)N(Cc3ccccc3Cl)c3cccc(F)c3)cn12 | 4.75
76 | COc1ccc(NC(=O)Cn2nc3c(SCc4ccc(Cl)cc4)nccn3c2=O)cc1 | -0.37
77 | O=C(CSc1nnc2c(=O)n(-c3ccccc3)ccn12)c1c[nH]c2ccccc12 | 3.09
78 | CCCc1nnc2c(=O)n(CC(=O)N3CCCc4ccccc43)c3ccccc3n12 | 0.04
